Experimental data: PubChem BioAssay (NCI)
About 83,000 compounds went through this panel and 20% of them were active in at least one assay; those are over-represented in the sample as a whole.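 96-well plates, one dose, 48 hours. Percent growth reported; active if below 10.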 Activity calls are given as the source filed them.

Key:
Test in all cases: NCI-60 one-dose screen, 48 h (100 = growth as untreated, 0 = no growth, -100 = all killed)
EKVX NSCLC = settings: 10 µM
SN12C renal = settings: 10 µM unless noted
UO-31 renal = settings: 10 µM unless noted
TK-10 renal = settings: 10 µM unless noted
ACHN renal = settings: 10 µM unless noted
CAKI-1 renal = settings: 10 µM unless noted
A498 renal = settings: 10 µM unless noted
CCRF-CEM leukemia = settings: 10 µM
MOLT-4 leukemia = settings: 10 µM unless noted
SR leukemia = settings: 10 µM unless noted
RPMI-8226 leukemia = settings: 10 µM unless noted
OVCAR-8 ovarian = settings: 10 µM unless noted
OVCAR-5 ovarian = settings: 10 µM unless noted
OVCAR-4 ovarian = settings: 10 µM unless noted
SK-OV-3 ovarian = settings: 10 µM unless noted
OVCAR-3 ovarian = settings: 10 µM unless noted
HS 578T breast = settings: 10 µM unless noted
NCI/ADR-RES ovarian = settings: 10 µM unless noted
SK-MEL-2 melanoma = settings: 10 µM unless noted
IGROV1 ovarian = settings: 10 µM unless noted

Measured: growth

O=c1c2c(c3ccccc3n1-c1ccccc1)NC(=S)NC2c1ccc(Cl)cc1 (stereo unspecified)
inactive: EKVX NSCLC 20% | SN12C renal 50.1% | UO-31 renal 47.6% | TK-10 renal 10.8% | ACHN renal 52.7% | CAKI-1 renal 33.2% | A498 renal 50.6% | MOLT-4 leukemia 25.4% | SR leukemia 26% | OVCAR-8 ovarian 41.3% | OVCAR-5 ovarian 45.5% | OVCAR-4 ovarian 76% | SK-OV-3 ovarian 50.3% | OVCAR-3 ovarian 47.5% | NCI/ADR-RES ovarian 78.3%
active: CCRF-CEM leukemia 7.43% | RPMI-8226 leukemia 8.62% | HS 578T breast -3.16%

O=C(NC(=S)NNC(=S)NNc1ccccc1)c1ccccc1
inactive: SK-MEL-2 melanoma 24.2% | SN12C renal 25.7% | UO-31 renal 54% | ACHN renal 70.7% | CAKI-1 renal 55.9% | A498 renal 78.9% | MOLT-4 leukemia 39.3% | RPMI-8226 leukemia 19.8% | OVCAR-8 ovarian 20.9% | OVCAR-5 ovarian 59.7% | OVCAR-4 ovarian 84.8% | SK-OV-3 ovarian 89.9% | IGROV1 ovarian 33.4% | OVCAR-3 ovarian 71.6% | HS 578T breast 15.2% | NCI/ADR-RES ovarian 75.4%

C=C(C)C(C(=O)OCC)(C(=O)OCC)C(C)C
inactive: SK-MEL-2 melanoma 121% | UO-31 renal 100% | TK-10 renal 113% | ACHN renal 104% | CAKI-1 renal 105% | A498 renal 110% | CCRF-CEM leukemia 98.2% | MOLT-4 leukemia 114% | SR leukemia 120% | RPMI-8226 leukemia 99.4% | OVCAR-8 ovarian 108% | OVCAR-5 ovarian 94.7% | OVCAR-4 ovarian 98.5% | SK-OV-3 ovarian 107% | IGROV1 ovarian 117% | OVCAR-3 ovarian 116% | NCI/ADR-RES ovarian 116%

Cc1ccc(C(=O)C(Br)C(Br)c2ccccc2)cc1 (stereo unspecified)
inactive: SK-MEL-2 melanoma 113% | SN12C renal 86.4% | UO-31 renal 66.9% | CAKI-1 renal 55.1% | A498 renal 75.6% | MOLT-4 leukemia 46% | RPMI-8226 leukemia 48.2% | OVCAR-8 ovarian 96.6% | OVCAR-5 ovarian 102% | OVCAR-4 ovarian 71.9% | SK-OV-3 ovarian 114% | IGROV1 ovarian 62.5% | OVCAR-3 ovarian 61.7% | HS 578T breast 98.2% | NCI/ADR-RES ovarian 105%

COc1ccc2c(c1)cn1c3ccc(O)cc3[nH]c(=O)c21
active: SR leukemia 3.4% | RPMI-8226 leukemia -20.2% | OVCAR-3 ovarian -21.9% | HS 578T breast -22.9% | NCI/ADR-RES ovarian 1.78%
inactive: EKVX NSCLC 47.9% | SN12C renal 40.2% | UO-31 renal 23.3% | TK-10 renal 13% | ACHN renal 14.8% | CAKI-1 renal 22.2% | A498 renal 40.7% | CCRF-CEM leukemia 18.5% | MOLT-4 leukemia 19.2% | OVCAR-8 ovarian 15% | OVCAR-5 ovarian 18.7% | OVCAR-4 ovarian 28.6% | SK-OV-3 ovarian 11.3% | IGROV1 ovarian 13.2%

Br/C(=N\Nc1nn[nH]n1)c1ccccc1
inactive: SK-MEL-2 melanoma 90.9% | SN12C renal 98.7% | UO-31 renal 78.6% | ACHN renal 92.7% | CAKI-1 renal 92.5% | A498 renal 114% | MOLT-4 leukemia 105% | RPMI-8226 leukemia 102% | OVCAR-8 ovarian 103% | OVCAR-5 ovarian 102% | OVCAR-4 ovarian 107% | SK-OV-3 ovarian 98.6% | IGROV1 ovarian 111% | OVCAR-3 ovarian 120% | HS 578T breast 99.4% | NCI/ADR-RES ovarian 100%

O=C(Nc1ccc(-n2cc(-c3ccncc3)c(-c3ccc(Cl)c(O)c3)n2)cc1)c1ccc(Cl)c(C(F)(F)F)c1
inactive: EKVX NSCLC 35.2% | SN12C renal 66.6% | A498 renal 71.8% | OVCAR-5 ovarian 52.6% | OVCAR-4 ovarian 40.6% | SK-OV-3 ovarian 14.4% | IGROV1 ovarian 27.5% | NCI/ADR-RES ovarian 29.4%
active: UO-31 renal -37.3% | TK-10 renal -19.8% | ACHN renal -24.3% | CAKI-1 renal -33.5% | CCRF-CEM leukemia 3.34% | MOLT-4 leukemia -1.8% | SR leukemia -13.4% | RPMI-8226 leukemia -42.7% | OVCAR-8 ovarian -1.91% | OVCAR-3 ovarian -24.9% | HS 578T breast -53.7%

CCOC(=O)C(C)C(C)(O)c1ccccc1 (stereo unspecified)
inactive: SK-MEL-2 melanoma 97.7% | SN12C renal 98.2% | UO-31 renal 78.5% | ACHN renal 111% | CAKI-1 renal 109% | A498 renal 91.5% | MOLT-4 leukemia 95.4% | RPMI-8226 leukemia 89.9% | OVCAR-8 ovarian 107% | OVCAR-5 ovarian 104% | OVCAR-4 ovarian 89.6% | SK-OV-3 ovarian 102% | IGROV1 ovarian 101% | OVCAR-3 ovarian 107% | HS 578T breast 98.4% | NCI/ADR-RES ovarian 99.5%
